This passage reports growth results from PubChem BioAssay (NCI).

Test systems include SR leukemia; RPMI-8226 leukemia; OVCAR-8 ovarian; OVCAR-5 ovarian; OVCAR-4 ovarian; SK-OV-3 ovarian; IGROV1 ovarian; OVCAR-3 ovarian; HS 578T breast; NCI/ADR-RES ovarian; T-47D breast; BT-549 breast; MDA-MB-435 melanoma; SW-620 colon; MCF7 breast; HCT-116 colon; HCC-2998 colon; KM12 colon; MDA-MB-468 breast.
What all share (experiment): NCI-60 one-dose screen, 48 h (100 = growth as untreated, 0 = no growth, -100 = all killed)
Conditions in all cases: 10 µM unless noted

Compounds without any hit were thinned out: in the full panel of roughly 83,000, 20% have a hit.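 Values shown are percent growth following 48 h exposure of cells in 96-well plates to a single concentration of compound; below 10 was considered active.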 A number with no mark means an inactive call. Calls of active or inactive are those of the source.

For the molecule `Cc1cc2c(cc1Cl)C(=O)/C(=C/c1ccc(F)cc1)O2`, the growth was 89.1% in the experiment with SR leukemia; 97.2% in the experiment on RPMI-8226 leukemia; 97.5% with OVCAR-8 ovarian; 106% with OVCAR-5 ovarian; 90.9% in the experiment on OVCAR-4 ovarian; 100% in the experiment on SK-OV-3 ovarian. Also, the growth is 20.9% in the experiment on IGROV1 ovarian; 124% with OVCAR-3 ovarian; 97.1% in the experiment on HS 578T breast; 93.3% with NCI/ADR-RES ovarian; 69.1% in the experiment on T-47D breast; 85% in the experiment on BT-549 breast. In addition, the growth is 106% in the experiment with MDA-MB-435 melanoma; 111% in the experiment with SW-620 colon; 37.9% in the experiment with MCF7 breast; 73.5% with HCT-116 colon; 117% in the experiment with HCC-2998 colon; 92.7% in the experiment on KM12 colon. Moreover, the growth in the experiment with MDA-MB-468 breast is 91.1%.

In the case of `CC(=O)Nc1ccc(-c2nc3cc(-c4ccc(O)cc4)ccc3n2C)cc1`, the growth with SR leukemia was 23.1%; in the experiment on RPMI-8226 leukemia, 41.3%; in the experiment with OVCAR-8 ovarian it was 54.8%; in the experiment with OVCAR-5 ovarian, 74.2%; in the experiment on OVCAR-4 ovarian, 54.5%; with SK-OV-3 ovarian, 94.5%. Also, the growth was 34.8% in the experiment with IGROV1 ovarian; 49% in the experiment with OVCAR-3 ovarian; 66.1% with HS 578T breast; 55.3% with NCI/ADR-RES ovarian; 50.8% in the experiment on T-47D breast; 65.6% in the experiment with BT-549 breast. For the same molecule, the growth is 50.2% with MDA-MB-435 melanoma; 66% with SW-620 colon; 24.7% in the experiment with MCF7 breast; 29% in the experiment on HCT-116 colon; 58.9% in the experiment on HCC-2998 colon; 57.8% in the experiment on KM12 colon. For the same molecule, the growth with MDA-MB-468 breast was 58.3%.

As for `CN(C)CCn1c2ccccc2c2nc3ccc([N+](=O)[O-])cc3nc21`, the growth is 13% in the experiment with SR leukemia; 20.3% with RPMI-8226 leukemia; -15.6% (active) in the experiment with OVCAR-8 ovarian; -0.168% (active) with OVCAR-5 ovarian; 16.6% in the experiment with OVCAR-4 ovarian; 8.18% (active) in the experiment on SK-OV-3 ovarian. For the same molecule, the growth in the experiment with IGROV1 ovarian is 4.78% (active); in the experiment with OVCAR-3 ovarian it was 7.62% (active); with HS 578T breast, 10.1%; in the experiment with NCI/ADR-RES ovarian, 8.38% (active); with T-47D breast, 14.3%; in the experiment with BT-549 breast, 12.5%. Moreover, the growth with MDA-MB-435 melanoma was 22.3%; in the experiment with SW-620 colon it was 12.2%; in the experiment on MCF7 breast, 12.4%; in the experiment on HCT-116 colon it was 0.47% (active); in the experiment on HCC-2998 colon, 2.82% (active); in the experiment with KM12 colon it was 1.62% (active). Further, the growth in the experiment on MDA-MB-468 breast was -25.5% (active).

In the case of `CN(C)CCn1c2ccccc2c2nc3cc4ccccc4cc3nc21`, the growth with SR leukemia is 5.18% (active); with RPMI-8226 leukemia, 14.4%; with OVCAR-8 ovarian it was -46.8% (active); with OVCAR-5 ovarian, 8% (active); with OVCAR-4 ovarian it was 48%; with SK-OV-3 ovarian, 45.5%. In addition, the growth in the experiment with IGROV1 ovarian is -9.73% (active); in the experiment on OVCAR-3 ovarian, 46.6%; in the experiment with HS 578T breast, 42.7%; with NCI/ADR-RES ovarian it was -19.4% (active); in the experiment on T-47D breast it was 45.3%; in the experiment with BT-549 breast it was 52.8%. Further, the growth in the experiment on MDA-MB-435 melanoma is -67% (active); in the experiment on SW-620 colon, -58.3% (active); in the experiment on MCF7 breast, -9.03% (active); with HCT-116 colon it was -61.4% (active); in the experiment with HCC-2998 colon, -82.1% (active); with KM12 colon, 4.87% (active). Moreover, the growth in the experiment with MDA-MB-468 breast is 23.7%.

In the case of `O=S(=O)(Nc1cccc(-n2cnc3cc(-c4ccc(O)cc4)ccc32)c1)C1CC1`, the growth is 13.2% in the experiment on SR leukemia; 23.9% in the experiment on RPMI-8226 leukemia; 19.8% in the experiment on OVCAR-8 ovarian; 47.1% in the experiment with OVCAR-5 ovarian; 48.3% in the experiment on OVCAR-4 ovarian; 35.6% in the experiment with SK-OV-3 ovarian. Further, the growth is 35.3% with IGROV1 ovarian; 2.82% (active) in the experiment on OVCAR-3 ovarian; -20.1% (active) in the experiment on HS 578T breast; 25.1% in the experiment with NCI/ADR-RES ovarian; 27.3% in the experiment with T-47D breast; 14.3% in the experiment with BT-549 breast. The growth in the experiment with MDA-MB-435 melanoma was -21.3% (active); in the experiment on SW-620 colon it was 31.1%; in the experiment with MCF7 breast, 21.8%; in the experiment with HCT-116 colon, 13.4%; in the experiment on HCC-2998 colon, 40.8%; with KM12 colon, 6.07% (active). For the same molecule, the growth in the experiment on MDA-MB-468 breast was 3.78% (active).

Turning to `CCOC(=O)COc1c(OC)c(OC)cc2oc(-c3cccc(C(=O)Nc4ccc(Cl)cc4)c3)cc(=O)c12`, the growth with SR leukemia is 18.4%; in the experiment on RPMI-8226 leukemia, 38.5%; in the experiment with OVCAR-8 ovarian, 52%; in the experiment with OVCAR-5 ovarian, 81.4%; in the experiment with OVCAR-4 ovarian, 68.8%; with SK-OV-3 ovarian it was 75.4%. For the same molecule, the growth with IGROV1 ovarian is 54.4%; in the experiment on OVCAR-3 ovarian it was 23.3%; with HS 578T breast it was 49.6%; with NCI/ADR-RES ovarian it was 36.5%; in the experiment on T-47D breast, 47.5%; in the experiment on BT-549 breast, 21.2%. Further, the growth in the experiment on MDA-MB-435 melanoma was -11.8% (active); in the experiment on SW-620 colon it was 37.6%; with MCF7 breast, 15.7%; with HCT-116 colon, 22.7%; in the experiment on HCC-2998 colon, 76%; in the experiment on KM12 colon it was 16.2%. Moreover, in the experiment with MDA-MB-468 breast, the growth is 68%.

Regarding `CC(=O)Nc1ccc(C(=O)NC(=S)Nc2ccc(S(N)(=O)=O)cc2)cc1`, the growth in the experiment with SR leukemia was 105%; in the experiment with RPMI-8226 leukemia, 105%; in the experiment with OVCAR-8 ovarian it was 94.6%; with OVCAR-5 ovarian, 96.5%; in the experiment with OVCAR-4 ovarian it was 84.9%; in the experiment with SK-OV-3 ovarian, 101%. Besides, the growth is 92.3% with IGROV1 ovarian; 97.7% in the experiment on OVCAR-3 ovarian; 94.5% in the experiment on HS 578T breast; 95.9% in the experiment on NCI/ADR-RES ovarian; 73.8% with T-47D breast; 94.4% in the experiment on BT-549 breast. For the same molecule, the growth was 97.5% in the experiment on MDA-MB-435 melanoma; 98% in the experiment on SW-620 colon; 93% with MCF7 breast; 99.4% in the experiment with HCT-116 colon; 97.2% in the experiment with HCC-2998 colon; 97.5% in the experiment on KM12 colon. For the same molecule, in the experiment with MDA-MB-468 breast, the growth is 80.2%.

Turning to `COc1ccc(/C=C/c2nc3ccccc3nc2Nc2cccc(C)c2)cc1`, the growth with SR leukemia is 85.8%; in the experiment on RPMI-8226 leukemia, 95.7%; in the experiment with OVCAR-8 ovarian, 98%; in the experiment on OVCAR-5 ovarian, 108%; in the experiment with OVCAR-4 ovarian, 91.6%; in the experiment on SK-OV-3 ovarian, 95.9%. Moreover, the growth in the experiment with IGROV1 ovarian is 82.1%; in the experiment on OVCAR-3 ovarian it was 104%; with HS 578T breast, 92.3%; in the experiment on NCI/ADR-RES ovarian, 105%; in the experiment with T-47D breast, 77.7%; in the experiment with BT-549 breast it was 99.9%. Also, the growth in the experiment with MDA-MB-435 melanoma is 98.3%; with SW-620 colon, 95.3%; in the experiment on MCF7 breast, 67.3%; in the experiment with HCT-116 colon, 87.3%; in the experiment with HCC-2998 colon, 116%; in the experiment with KM12 colon it was 97.2%. Further, the growth in the experiment with MDA-MB-468 breast was 101%.
